This passage reports Potency results from PubChem BioAssay AID720542 (National Center for Advancing Translational Sciences (NCATS), 2013).

Among all 360,000 compounds or so, about 740 (0.21%) were called active. Not shown: some 2% with an inconclusive outcome. Calls follow the shape of the dose curve; as a rule, active = well fitted inhibition curve with a large enough effect; inconclusive = small, poorly fitted or top-dose-only effect; inactive = no such curve, though single readings can be large or run the other way. What follows is part of a selection rich in actives, with near analogues and random picks from the rest. Where a call stands in place of a potency, no number is given.
Potency is read from the fitted curve at half-maximal effect.

The subject of the assay is Plasmodium falciparum AMA1 (3D7) - RON2 peptide interaction. As to the kind of experiment: qHTS for Inhibitors of AMA1-RON; Towards Development of Antimalarial Drug Lead: Primary Screen. Also: nearly all actives have a fitted effect of over 45% in size. The settings on record: AlphaScreen AMA1-biotinylated RON2 peptide binding; series mostly up to 58.2 µM. From the text: Plasmodium, the causative agent of malaria, is one of the world's deadliest parasitic diseases. Currently there is no vaccine available and there is widespread resistance to common anti-malarial drugs. This warrants novel, alternative approaches for developing improved therapy. During infection, one such essential interaction is between two parasite proteins, the apical membrane antigen1 (AMA1) that is translocated onto the merozoite surface and the rhoptry neck protein 2 (RON2), which is transferred to the red blood cells (RBC) membrane during invasion (Besteiro et.al., 2009). Recently, the Miller lab has shown that the interaction between AMA1 and RON2 is essential for junction formation of the parasite with the host cell (Srinivasan et.al., 2011). The binding of the RON2 peptide to the hydrophobic pocket in AMA triggers the formation of the moving junction which provides a firm anchor for the parasite to pull itself into the RBC using its actin-myosin motor; an irreversible step that commits the parasite for invasion. Only one AMA1 and RON2 genes exists in Plasmodium and there are no alternate pathways. Moreover, the region corresponding to RON2 peptide is conserved in all P. falciparum isolates for which sequences are available. The key residues in the AMA1 hydrophobic pocket that binds RON2 are also conserved and indicate a functional constraint governing this essential step in invasion since a short RON2 peptide (RON2L) corresponding to the binding region on AMA1 is sufficient to compete with the native RON2 protein and inhibits invasion (Tonkin et.al, 2011). Therefore, developing small molecule inhibitors of this interaction offers a promising target opening a new arena for anti-malarial therapeutics drug design.
In collaboration with the Miller lab, a quantitative High Throughput Screen using the AlphScreen technology was developed using a recombinant his-tagged AMA1 and a biotinylated RON2 peptide. This fluorescent screen was assayed against the NIH Molecular Libraries Small Molecule Repository (MLSMR). Inhibition of this protein-protein interaction is the desired outcome of this assay. However, due the limitations of this AlphaScreen assay, a large number of artifacts were observed. An AlphaScreen counterscreen was run to identify the true inhibitors, triage compound activity, and weed out false positives.
NIH Chemical Genomics Center [NCGC]
NIH Molecular Libraries Probe Centers Network [MLPCN]
Assay Submitter (PI): Louis Miller, National Institute of Allergy and Infectious Disease (NIAID)
Two microliters of his-tagged AMA1 3D7 allele protein (final concentration 25 nM) was dispensed into a 1,536-well assay plate. Small molecules and positive control peptides were pin-transferred (23 nL or 46 nL) via Kalypsys pin-tool equipped with a 1,536-pin array, resulting in final compound and peptide concentration ranges of 91.5 nM - 57.2 µM, and 15.6 nM - 2.00 µM, respectively. Unlabeled RON2 peptide or R1 peptide ([…]) that specifically binds the 3D7 AMA1 was used as a positive control that inhibited the binding of RON2L to AMA1. After 15 minutes incubation, 1 uL of biotinylated RON2 peptide (final concentration 25 nM) or buffer were dispensed and the assay plate was incubated for an additional 30 minutes at room temperature and protected from light. This was followed by an addition of 1 uL mixture of donor and acceptor beads (10 ug/mL final concentrations for each). The plates were incubated for 30 min at room temperature and read using the EnVision(R) plate reader (PerkinElmer). Maximum inhibition response was normalized to the positive control signal while no inhibition response was normalized to the DMSO treated wells.
In the case of `O=[N+]([O-])c1ccc(Sc2n[nH]c(-c3ccco3)n2)nc1`, the Potency result is “inactive”. For `CN(/C(=N/S(=O)(=O)c1cccs1)c1ccccc1)c1ccc(O)cc1`, the Potency entry was “inactive”.

Turning to `CC(C)(C)c1ccc(NC(=O)COC(=O)CCc2nc3ccccc3c(=O)[nH]2)cc1`, the Potency result was “inactive”. With `O=C(Nc1ccc(CSc2ccccc2)cc1)c1ccc(CN2CCOCC2)cc1`, the Potency result was “inactive”.

Consider `CN(C)c1ccc(C(CC(=O)O)C(=O)O)cc1` (centres undefined), for which the Potency result is “inactive”. Regarding `COc1cccc(N(C(=O)c2snc(C(N)=O)c2N)C(C(=O)NCC2CCCO2)c2c[nH]c3ccccc23)c1` (centres undefined), the Potency entry is “inactive”. With `O=C1/C(=C\c2cccnc2)CN(Cc2ccccc2)C/C1=C\c1cccnc1`, the Potency result is “inactive”. As for `CC1(C)Cc2c(sc(NC(=O)C(=O)NCC3CCCO3)c2C(=O)O)CO1` (centres undefined), the Potency entry was “inactive”. For `Cc1ccc(C(C(=O)NC2CCCCC2)N(C(=O)c2csnn2)C2CC2)o1` (centres undefined), the Potency result is “inactive”.

As for `Cc1ccc(-c2nn(C(C)(C)C)c3ncnc(N)c23)cc1`, the Potency entry was “inactive”. For `CC1=C(C(=O)Nc2ccccc2)C(c2cccs2)C(C#N)=C(SCC#N)N1` (centres undefined), the Potency result was “inactive”. For `CC(C)NC(=O)Nc1ccc2c(c1)C(=O)N([C@H](C)CO)C[C@H](C)[C@@H](CN(C)Cc1ccc(C(F)(F)F)cc1)OCCCC[C@@H](C)O2`, the Potency result is “inactive”. Take `CCC(C)C(=O)Nc1ccccc1N1CCN(c2ccc(F)cc2)CC1` (centres undefined): the Potency entry is “inactive”. For the molecule `C=C1c2c(Cl)ccc(O)c2C(O)=C2C(=O)[C@]3(O)C(O)=C(C(N)=O)C(=O)[C@@H](N(C)C)[C@@H]3[C@@H](O)C12` (some centres undefined), the Potency was 1.41 µM (active).

For `CCOC(=O)c1ccccc1NC(=O)COC(=O)C(Cc1c[nH]c2ccccc12)NC(C)=O` (centres undefined), the Potency entry is “inactive”. For `CCCCC(=O)NNC(=S)NC(=O)C(c1ccccc1)c1ccccc1`, the Potency entry is “inactive”. On to `N#Cc1ccc(/C=C2\CCn3c2nc2cc(C(=O)O)ccc2c3=O)cc1`, for which the Potency entry was “inactive”. `c1ccc(CCC2=NCCn3cccc32)cc1`: the Potency entry is “inactive”.

With `O=C(CC[C@H]1O[C@@H](n2ccc(=O)[nH]c2=O)[C@H](O)[C@@H]1O)N[C@H](Cc1ccccc1)C(=O)NCCCN1CCCC1=O`, the Potency entry was “inactive”.

As to `CCc1ccc(C2C(C#N)=C(N)N(N3CCOCC3)C3=C2C(=O)CC(C)(C)C3)s1` (centres undefined), the Potency entry is “inactive”.

As for `CCOc1ccccc1NC(=O)Cn1ncc2ccc([N+](=O)[O-])cc21`, the Potency entry was “inactive”. As for `Cc1cc(NC(=O)CSc2nnc(-c3ccc(Cl)s3)o2)no1`, the Potency is 2.24 µM (active). For the molecule `COc1ccc(CNC(=O)COC(=O)C2=Cc3ccccc3OC2)cc1`, the Potency result was “inactive”.

As to `CC1=C(C(=O)Nc2ccc(Cl)cc2)C(c2ccco2)NC(=O)N1` (centres undefined), the Potency entry is “inactive”. Turning to `C=CCc1cccc2cc(C(=O)Nc3ccc(NC(C)=O)cc3)c(=O)oc12`, the Potency entry was “inactive”.

With `NC(=S)Nc1c(Cl)cccc1Cl`, the Potency entry was “inactive”. For `CC1(C)C(c2ccccc2)=NC(c2cccnc2)=[N+]1[O-]`, the Potency result was “inactive”. Turning to `Cc1cc(O)c(C(=O)/C=C/c2c(F)c(F)c(F)c(F)c2F)c(=O)o1`, the Potency entry was “inactive”. With `CN(C)c1ccc(CSc2ccccc2)cc1`, the Potency was 8.91 µM (active). The same measure for `Cc1ccc(NC(=O)CN2CCCCC2)c2c1CC(C)(C)O2`: “inactive”; for `COc1ccccc1/C=N/N1CCN(Cc2ccccc2Cl)CC1`: 15.8 µM (active). On to `Cc1cc(C)cc(NC(=O)N2CCC(NC(=O)c3ccc(F)cc3)CC2)c1`, for which the Potency result was “inactive”.

As for `CC(C)CCNC(=O)Cn1c(=O)oc2cc(S(=O)(=O)N3CC(C)CC(C)C3)ccc21` (centres undefined), the Potency entry is “inactive”. As for `C#CCOCCOCCOCCNc1nc(N2CCN(C(=O)C([C@@H](C)CC)n3cc(C(N)COC(=O)C(F)(F)F)nn3)CC2)nc(N2CCN(C(=O)[C@H](Cc3ccc(O)cc3)n3cc(C(N)[C@H](C)CC)nn3)CC2)n1` (some centres undefined), the Potency entry is “inactive”. Regarding `N#Cc1cccc(CSc2nnc(CCCO)n2-c2ccccc2)c1`, the Potency entry is “inactive”. `CCOc1ccccc1-n1c(SCC(=O)NCc2ccco2)nnc1-c1ccncc1`: the Potency result was “inactive”. For the molecule `CC1(C)O[C@@H]2[C@H](O1)[C@@H](COS(=O)(=O)O)O[C@H]2n1ccc(=O)[nH]c1=O`, the Potency entry is “inactive”.

Turning to `Cc1ccc(/C=C2\CCn3c2nc2cc(C(=O)O)ccc2c3=O)c(C)c1`, the Potency result is “inactive”. On to `COc1cccc(-c2ccc3c(c2)N(Cc2ccccc2OC)C(=O)C(C)S3)c1` (centres undefined), for which the Potency entry was “inactive”. Under `CCCCN=C1N/C(=C\c2ccco2)C(=O)N1c1ccccc1` stands “inactive”; under `CCN(c1ccc(NC(=O)COC(=O)CCc2nc3ccccc3n2-c2ccccc2)cc1)C(C)C`, 10 µM (active); under `CC1CCCN(C(=O)Cn2c(=O)oc3ccccc32)C1` (centres undefined), “inactive”. Consider `O=C(Nc1ccccc1-c1nnn(CC(=O)N2CCCc3ccccc32)n1)c1cccc(Cl)c1`, for which the Potency entry was “inactive”. As for `CN1OC[C@@H]2CN(S(=O)(=O)c3cccc(C(F)(F)F)c3)[C@H](c3ccc(-c4cc5ccccc5o4)cc3)C[C@@H]21`, the Potency entry was “inactive”. Turning to `COc1ccc(N2C(=O)/C(=C/c3ccco3)C(=O)NC2=S)cc1`, the Potency is 15.8 µM (active). For `COc1ccc(-c2nc3c(s2)CCc2onc(-c4ccc(Br)cc4)c2-3)cc1`, the Potency entry is “inactive”. As for `COc1ccc(CN2C(=O)C(C)S/C2=N/N=C/c2ccco2)cc1` (centres undefined), the Potency result is “inactive”. As to `Nc1ccc2nc3c(=O)[nH]c(=S)[nH]c3nc2c1`, the Potency was 1.41 µM (active).

On to `CCOC(=O)c1c(-n2cnnn2)sc(C)c1C`, for which the Potency result is “inactive”.
